Calls of active or inactive are those of the source. How the source made its calls: active means hit-call score of the fitted dose curve at least 0.9, where 1 is the maximum; inactive means score below 0.9.

Chain of Broad substrate specificity ATP-binding cassette transporter ABCG2 (Homo sapiens) (Q9UNQ0 whole entry, looked up): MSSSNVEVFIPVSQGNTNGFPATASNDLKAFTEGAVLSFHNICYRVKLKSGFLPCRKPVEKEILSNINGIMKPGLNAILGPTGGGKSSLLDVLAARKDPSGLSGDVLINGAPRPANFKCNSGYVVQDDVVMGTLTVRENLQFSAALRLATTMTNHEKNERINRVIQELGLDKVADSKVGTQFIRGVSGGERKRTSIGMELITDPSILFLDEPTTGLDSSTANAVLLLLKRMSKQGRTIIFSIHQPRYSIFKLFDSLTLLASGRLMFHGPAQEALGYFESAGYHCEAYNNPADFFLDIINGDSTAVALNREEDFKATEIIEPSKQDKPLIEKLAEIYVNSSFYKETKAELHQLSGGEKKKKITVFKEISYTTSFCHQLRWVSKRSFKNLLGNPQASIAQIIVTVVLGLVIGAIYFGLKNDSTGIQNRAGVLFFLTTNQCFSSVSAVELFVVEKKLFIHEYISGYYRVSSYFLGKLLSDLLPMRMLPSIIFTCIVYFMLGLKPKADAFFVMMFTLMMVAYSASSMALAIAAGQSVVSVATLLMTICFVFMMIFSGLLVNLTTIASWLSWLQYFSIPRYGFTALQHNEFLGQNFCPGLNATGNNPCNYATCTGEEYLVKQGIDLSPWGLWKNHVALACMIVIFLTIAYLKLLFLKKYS

Read-out in this assay: Broad substrate specificity ATP-binding cassette transporter ABCG2 (Homo sapiens) (UniProt Q9UNQ0)
Put plainly: LTEA_HepaRG_ABCG2: Life Technologies and Expression Analysis (LTEA) Assay for ABC Transporter (ABCG2) using HepaRG (AID 2283465). Conditions: mRNA level, 48 h; actives raise or lower the signal. In short, it runs like this:
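ABCG2 transcript was quantified by TaqMan qRT-PCR against three housekeeping genes in HepaRG cells. Cells were treated in duplicate for 48 h across an 8-point half-log series up to 100 uM, with 0.5% DMSO vehicle. Gain or loss versus DMSO was fit.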
On to `COc1cccc(C(=O)NN(C(=O)c2cc(C)cc(C)c2)C(C)(C)C)c1C`, for which the AC50 (as a rule, the concentration giving half of the maximal activity seen) is 16.7 µM (active).

Turning to `O=C(O)c1cc(Oc2ccc(C(F)(F)F)cc2Cl)ccc1[N+](=O)[O-]`, the AC50 was 2.98 µM (active). Regarding `Cc1cc(C2CC2)nc(Nc2ccccc2)n1`, the outcome was inactive. Same read-out and setting: the entry for `CNC(=O)Oc1cccc2c1OC(C)(C)O2` is “inactive”; for `CC(C1CC1)C(O)(Cn1cncn1)c1ccc(Cl)cc1` (stereo unspecified) it is “inactive”; for `CSc1nnc(C(C)(C)C)c(=O)n1N` it is “inactive”. For the compound `CCCOCC(=Nc1ccc(Cl)cc1C(F)(F)F)n1ccnc1`, the AC50 was 15.8 µM (active). As to `COP(=O)(NC(C)=O)SC` (stereo unspecified), the compound was called inactive. In the case of `CCOC(=O)COc1cc(-c2nn(C)c(OC(F)F)c2Cl)c(F)cc1Cl`, the compound was called inactive.

For `CN(C)C(=O)Nc1cccc(C(F)(F)F)c1`, the result was inactive.

On to `Nc1nc(N)nc(NC2CC2)n1`, for which the compound was classed as inactive.

On to `CN(C)NC(=O)CCC(=O)O`, for which the call was inactive.

On to `CNC(=O)ON=C(SC)C(=O)N(C)C`, for which the call was inactive. Still for that read-out and setting: the same measure for `CCc1cccc(C)c1N(C(=O)CCl)C(C)COC` (stereo unspecified): “inactive”. For the compound `CCOP(=S)(OCC)Oc1ccc2c(C)c(Cl)c(=O)oc2c1`, the half-maximal activity concentration (AC50) is 13.3 µM (active). The same measure, in the same setting: the same measure for `CNc1cnn(-c2cccc(C(F)(F)F)c2)c(=O)c1Cl`: 17.4 µM (active); for `CC(C)[C@H](C(=O)O[C@H](C#N)c1cccc(Oc2ccccc2)c1)c1ccc(Cl)cc1`: 37 µM (active). On to `COc1ccc(C(=CC(=O)N2CCOCC2)c2ccc(Cl)cc2)cc1OC`, for which the compound was classed as inactive. On the same count and under the same terms, the same measure for `CCOP(=O)(NC(C)C)Oc1ccc(SC)c(C)c1` (stereo unspecified): “inactive”; for `CSc1nc(NC(C)C)nc(NC(C)C)n1`: “inactive”. Still for that read-out and setting: the same measure for `CC1(C(=O)Nc2ccc(O)c(Cl)c2Cl)CCCCC1`: “inactive”.
